Source: publication PMC4552634, “A New Set of Chemical Starting Points with Plasmodium falciparum Transmission-Blocking Potential for Antimalarial Drug Discovery” (PLoS ONE, 2015)
In all, about 13,000 compounds went through this assay and about 3,200 (25%) showed an effect of 50% or more. Some of the results follow.

Test system: P. falciparum stage V gametocytes
Design: BacTiter-Glo ATP luminescence viability of purified stage V gametocytes in 384-well plates, per cent inhibition versus DMSO
Conditions: 48 h, 5 µM; inhibitor

Compound | % Inhibition
COc1cc2c(cc1OCCN1CCC(N3CCCCC3)CC1)N(C(=O)/C=C/c1ccccc1OC(F)(F)F)CC2 [TCMDC-141018] | 57.17%
CCOc1ccc(CCC(=O)O)cc1OCC [TCMDC-124302] | 4.043%
CN1CCN(CC(=O)Nc2ccc(-c3ccc(-c4nc5ccc(C(F)(F)F)cc5[nH]4)cc3)cc2)CC1 [TCMDC-136985] | -42.42%
CCNc1cc(C(=O)N[C@@H](Cc2ccccc2)[C@H](O)CNC2CCC(C)(C)C2)cc(N2CCCCS2(=O)=O)c1 (stereo partly drawn) [TCMDC-135302] | 9.387%
c1ccc(-c2nc(NC3CCCCC3)cc(C3CC3)n2)nc1 [TCMDC-125825] | 105.2%
Cc1cccc2[nH]c(-c3cccc(-c4ccc(CN5CCN(CCO)CC5)cc4)c3)nc12 [TCMDC-133026] | 5.684%
COc1ccc(-c2ccc(NC(=O)c3cccc(F)c3)cc2)cc1CN1CCCN(C)CC1 [TCMDC-132528] | 79.48%
Fc1cc(Cl)ccc1Nc1ccnc2cc(I)ccc12 [TCMDC-138376] | -32.49%
COc1cc2sc(=NC(=O)c3cccc([N+](=O)[O-])c3)n(C)c2cc1OC [TCMDC-123526] | 16.54%
Fc1ccc2[nH]c(-c3cccc(-c4ccc(CNCC5CCCO5)cc4)c3)nc2c1.O=C(O)C(F)(F)F (stereo not drawn) [TCMDC-133105] | -0.6383%
Cc1nc(/N=C(\N)NC(=O)NC2CCCCC2)nc2ccccc12 [TCMDC-123808] | 133.5%
Cc1onc(-c2ccccc2)c1-c1nc(NC2CCCC(C)C2)no1 (stereo not drawn) [TCMDC-134202] | -14.49%
COc1ccccc1CCNc1nc(C)cc(NCCC(=O)Nc2ccccc2)n1 [TCMDC-134800] | 76.83%
CCCN(CC1CC1)c1ncc(-c2cccc(CNCCC3CCCN3C)c2)cn1 (stereo not drawn) [TCMDC-133142] | 40.53%
Cc1nnsc1C(=O)Nc1ccc(-c2cccc(-c3nc4ccc(C(F)(F)F)cc4[nH]3)c2)cc1 [TCMDC-137085] | 34.28%
CN(Cc1ccc(NC(=O)CCC2CCN(C(=O)/C=C/c3ccc(Cl)c(Cl)c3)CC2)cc1)C1CCOCC1 [TCMDC-140515] | 8.343%
Cc1c(C)n(C2CCCC2)c2ncnc(OC3CCN(CC(=O)NC4CC4)CC3)c12 [TCMDC-133310] | -5.87%
O=C(Nc1cccc(Cl)c1)c1cnc(N2CCN(c3ccncc3)CC2)c(Cl)c1 [TCMDC-134600] | 12.94%
CN(C)C(CNC(=O)c1cc(-c2ccncc2)c(-c2cc3ccccc3[nH]2)o1)c1ccccc1 (stereo not drawn) [TCMDC-135864] | 29.45%
COc1ccc(C(=O)Nc2ccc3oc(-c4ccc(C(F)(F)F)cc4)cc3c2)cc1CCCN(C)C [TCMDC-138694] | 15.28%
Cc1cc(C2CCCCN2C)ccc1-c1ccc(C(=O)N2CCc3cc4c(cc32)C2(CCN(C)CC2)CO4)cc1 (stereo not drawn) [TCMDC-139081] | 76.58%
COc1ccc2nccc([C@@H](O)CN3CCC(NCc4cnc5snnc5c4)C(F)C3)c2c1 (stereo partly drawn) [TCMDC-141752] | 25.48%
COc1ccc(C(=O)CCc2ccc(O)cc2)cc1 [TCMDC-124290] | -50.17%

Compound | % Inhibition
COc1ccc(-c2cc(C(=O)N[C@@H](Cc3ccccc3)C(=O)NCCN3CCCCC3)ccc2O)cc1 [TCMDC-140804] | 32.57%
CN1CCC(COC(=O)C(O)(c2ccccc2)c2ccccc2)C1 (stereo not drawn) [TCMDC-131375] | 2.294%
CC(C)CCN1CCCN(Cc2ccc(C(=O)NCc3ccc(Cl)cc3)cc2)CC1 [TCMDC-136452] | -12.3%
CC(C)CC(=O)N1CCNC[C@@H]1C(=O)NCc1ccc(Cl)c(Cl)c1 [TCMDC-141242] | 45.03%
NC(N)=Nc1nc(-c2cc(NC(=O)C(F)(F)F)cc([N+](=O)[O-])c2)cs1 [TCMDC-137440] | -35.18%
Cc1ccc(OCC2CCN(c3ncc(C(=O)NC4CC4)cc3Cl)CC2)cc1 [TCMDC-134055] | 11.28%
COc1ccc(Cl)cc1NC(=O)Nc1cc(C)nc2ccccc12 [TCMDC-125497] | -49.54%
COc1ccc(NC(=O)Nc2ccc(-c3ccccc3)cc2Cl)cc1N1CCN(C)CC1 [TCMDC-139137] | -40.38%
Cc1cccc2nc(-c3ccc(-c4ccc(C(=O)NCCc5cn(C)cn5)cc4)s3)[nH]c12 [TCMDC-132499] | -4.132%
Cn1c(=N)n(CC(=O)N2CCc3ccc(Cl)cc3C2Cc2ccc(Cl)c(Cl)c2)c2ccccc21 (stereo not drawn) [TCMDC-138699] | 109.1%
CN(C)CCOc1ccc(NC(=O)Nc2ccnc3c(Br)cccc23)cc1Cl [TCMDC-140325] | 18.67%
CCc1cc([C@H]2O[C@@H](n3cnc4c(NCC(c5ccccc5)c5ccccc5)nc(NCCNc5ccccn5)nc43)[C@H](O)[C@@H]2O)on1 [TCMDC-138085] | 3.442%
O=C(/C=C/c1ccc(Cl)c(Cl)c1)NCCCCCCN1CCCN(C(=O)Nc2ccc(Cl)c(Cl)c2)CC1 [TCMDC-135933] | 52.33%
O=C(/C=C/c1ccc(Cl)c(Cl)c1)NC1CCC(CN2CCC(c3nc4ccccc4n3CCCO)CC2)CC1 (stereo not drawn) [TCMDC-140313] | 5.954%
COc1ccccc1NC(=O)Nc1cccc(-c2cccc(-c3nc4c(C)cccc4[nH]3)c2)c1 [TCMDC-133204] | -4.891%
CCCCC(=O)Nc1nonc1-c1ccc(OCC)c(OCC)c1 [TCMDC-125071] | 74.8%
Cc1cc(N2CCCC2)nc(Nc2ccc(NC(=O)C(C)(C)C)cc2)n1 [TCMDC-124716] | 77.07%
O=C(/C=C/c1ccc(Cl)c(Cl)c1)NCCCCCN1CCN(C(=O)Nc2ccc(Cl)c(C(F)(F)F)c2)CC1 [TCMDC-135735] | -27.61%
COc1ccc(CNC(=O)Nc2cc3cc(-c4ccc(CN5CCCC5)cc4)ccc3n3c(C)nnc23)cc1 [TCMDC-136720] | 98.19%
CC(=O)N(Cc1cccc(-c2ccc(CNCCc3ccccc3)cc2)c1)C1CCN(Cc2ccccc2)CC1 [TCMDC-140528] | 44.2%
O=C(NC1CCC(CCN2CCc3ccc(-c4cnccn4)cc3CC2)CC1)c1cccc(-n2cccn2)c1 (stereo not drawn) [TCMDC-140329] | 67.17%
COc1ccc(C(=O)C2CCN(CCCCNC(=O)c3ccc(NC(=O)c4ccc(Cl)cc4)cc3)CC2)c(OC)c1 [TCMDC-138625] | -32.94%
